Bioassay records as filed in PubChem.
This is a sample that favours compounds with a hit; in the whole collection about 10% have one here.
SW480 rereplic: induces DNA re-replication in SW480 colon adenocarcinoma cells; SW480 DNA re-replication, Hoechst DNA content imaging, 48 h; Potency, µM (doses to about 46.1 µM), actives largely listed as activators; 340,000 compounds, 1.8% hits; also: nearly all actives have a fitted effect of over 55% in size
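DNA re-replication was detected as more nuclei of elevated Hoechst intensity after 48 hr exposure to compound (23 nL pinned per well of 250 cells).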
VP16 counter: counter-screen for ROR gamma inhibitors: Gal4-VP16 reporter | Potency, µM (doses to about 53.6 µM), most hits filed as inhibitors | Drosophila S2 Gal4-VP16 UAS-luciferase, luminescence, 20 h | 310,000 compounds, 3.5% hits;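 also: Gal4-VP16 expression switched on by copper sulfate through the metallothionein promoter; nearly all actives have a fitted effect of over 50% in size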
MCF10A rerep: inducers of DNA re-replication in MCF 10A breast cells; 350,000 compounds, 2.9% hits; Potency, µM (highest dose often 46.1 µM), actives largely listed as activators; AID 624296; MCF 10A DNA re-replication, Hoechst nuclear intensity, 48 h; also: nearly all actives have a fitted effect of over 50% in size
KB-V1 MDR tox: KB-V1 MDR subline cytotoxicity; AID 1347076; Potency, µM (doses to about 46.1 µM), hits mostly cytotoxic; 400,000 compounds, 3.4% hits; KB-V1 MDR cells viability, CellTiter-Glo, 72 h; also: nearly all actives have a fitted effect of over 60% in size
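Compound-treated KB-V1 multidrug-resistant cells, 72 h, 37 degrees C; viability by CellTiter-Glo. Fitted qHTS curves give the values.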
KB-3-1 tox: KB-3-1 parental cell cytotoxicity; KB-3-1 viability, CellTiter-Glo ATP luminescence, 72 h; 400,000 compounds, 1.4% hits; Potency, µM (titrated, usually from 46.1 µM), actives largely listed as cytotoxic; also: nearly all actives have a fitted effect of over 60% in size
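Using CellTiter-Glo luminescence, growth of non-resistant KB-3-1 adenocarcinoma cells is assessed 72 h after pin-tool compound addition at 37 °C. Normalized responses across the concentration series yield fitted curves.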
RORg inh: ROR gamma (mouse) transcription inhibition | P51450 | Drosophila S2 Gal4-RORgamma UAS-luciferase reporter, 20 h | Potency, µM (doses to about 53.6 µM), usual class: inhibitors | 310,000 compounds, 5.4% hits | AID 2551; also: nearly all actives have a fitted effect of over 60% in size
Target sequence (P51450 whole entry, looked up, the tested form may be a part): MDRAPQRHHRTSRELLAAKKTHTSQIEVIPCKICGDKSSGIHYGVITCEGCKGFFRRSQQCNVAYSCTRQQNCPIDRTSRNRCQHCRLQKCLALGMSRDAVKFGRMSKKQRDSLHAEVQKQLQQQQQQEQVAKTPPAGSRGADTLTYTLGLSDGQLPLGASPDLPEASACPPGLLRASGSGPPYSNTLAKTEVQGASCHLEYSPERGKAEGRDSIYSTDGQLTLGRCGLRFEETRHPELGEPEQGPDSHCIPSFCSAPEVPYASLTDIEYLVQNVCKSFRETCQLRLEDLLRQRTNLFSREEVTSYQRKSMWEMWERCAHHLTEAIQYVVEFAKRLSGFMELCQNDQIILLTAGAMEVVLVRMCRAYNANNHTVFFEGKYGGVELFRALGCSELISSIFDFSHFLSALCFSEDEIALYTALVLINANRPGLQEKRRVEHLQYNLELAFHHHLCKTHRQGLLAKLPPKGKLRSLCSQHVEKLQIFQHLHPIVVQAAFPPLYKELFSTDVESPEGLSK
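Luminescence from a UAS-regulated Photinus luciferase reporter in stably transfected Drosophila Schneider cells is measured; decreased signal marks ROR gamma inhibition. Fusion expression is induced by 700 uM copper sulfate for 20 hr.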
Hits are given with their value; n = inactive; u = inconclusive; x = no result shown; [ ] = another dose, or the depositor's remark. Calls follow the shape of the dose curve; as a rule, active = well fitted curve in the direction sought with a large enough effect; inconclusive = small, poorly fitted or top-dose-only effect, or another doubt; inactive = no such curve, though single readings can be large; an effect the other way counts as inactive or inconclusive.

SMILES	SW480 rereplic	VP16 counter	MCF10A rerep	KB-V1 MDR tox	KB-3-1 tox	RORg inh
CNC(=O)CSCc1cnn(-c2ccccc2)c1-n1cccc1	n	n	n	16.4µM	n	n
O=C(Nc1cc(Cl)ccc1O)c1snnc1-c1ccccc1	n	u	u	8.2µM	18µM	u
O=C(CN(C(=O)Cn1nnc(-c2ccccc2F)n1)c1cccc2c1CCCC2)NCc1ccccc1	n	n	n	10.3µM	n	n
O=C(N/N=C/c1ccc(Cl)cc1)c1cc2c(s1)-c1ccccc1CC2	u	n	u	u	21µM	n
N#Cc1cc2c(nc1SCC(=O)NCc1ccc3c(c1)OCO3)CCCCC2	n	n	u	13µM	n	n
Cc1c(C)n(CCCN(C)C)c2ncnc(Nc3ccccc3)c12	n	n	u	n	n	n
CCOC(=O)N1CCN(C(=O)c2ccc3c(=O)n(Cc4ccc(OC)cc4)c(=S)[nH]c3c2)CC1	n	u	n	n	u	n
CC(=O)c1ccc(-c2ccc(C(=O)N(C)Cc3nc4ccccc4c(=O)[nH]3)o2)cc1	n	x	n	n	n	x
C(=C\c1ccccc1)/C=N/Nc1nncc(-c2ccccc2)n1	x	3.2µM	x	x	x	2.2µM
O=Nc1nc2ncccn2c1-c1ccccc1	9.2µM	x	13µM	u	n	x
O=C(CCCOc1ccccc1)Nc1nc2ccccc2[nH]1	n	n	n	n	n	7.1µM
O=c1c2ccccc2oc2cc(-c3ccc4[nH]ccc4c3)ccc12	4.11µM	x	u	n	u	x
CCOc1ccccc1NC(=O)c1c(NC(=O)CNCc2ccco2)sc2c1CCC2	x	5.62µM	x	x	x	u
Cc1cc(C=C2C(=O)c3ccccc3C2=O)c(C)n1-c1cccc(C(=O)O)c1	n	n	n	n	n	n
CC1(C)Cc2c(sc3[nH]c(=S)n(Cc4ccccc4)c(=O)c23)CO1	n	0.891µM	n	u	u	n
Nc1nc2n(n1)C(c1cccs1)CC(c1ccccc1)N2 (stereo not given)	n[9.22 µM]	n	n	n	n	13µM
Cc1ccc(CN=C2Nc3ccccc3CS2)cc1	n	u	u	13µM	u	u
C[C@@H]1COc2cccc(N3CCSCC3)c2S(=O)(=O)N1	x	x	x	n	n	x
Cc1ccc2nc3c(cc2c1)c(NC(=O)c1ccco1)nn3CC(C)C	u	n	n	n	n	n
C=C1[C@@H]2CC[C@H](C2)C1(C)C	n	n	n	x	x	n
CN(C(=O)CN1C(=O)NC(C)(c2cccc(Br)c2)C1=O)C1CCCCC1 (stereo not given)	n	x	n	23µM	n	x
CCNC(=S)NNC(=O)c1cccn(Cc2ccc(Cl)cc2Cl)c1=O	n	n	n	u	n	n
Cc1nn(CCCC(=O)NCc2ccc(F)cc2)c(=O)c2c1sc1ccccc12	x	x	x	n	n	x
O=c1c2ccccc2cnn1Cc1ccc(Cl)c(Cl)c1	n	n	n	u	n	n
COc1cc(CN2CCCCCC2)cc(OC)c1	n	n	n	u	n	n
SMILES	SW480 rereplic	VP16 counter	MCF10A rerep	KB-V1 MDR tox	KB-3-1 tox	RORg inh
O=C(Nc1nccs1)c1ccc(S(=O)(=O)NCC2CCCCC2)cc1	n	n	u	u	n	11.2µM
COc1ccc(C(=O)NC(=S)NCCO)cc1Br	n	1.12µM	n	n	n	0.794µM
CCOC(=O)C1=C(C)N(CC)C(=S)NC1c1ccc(Cl)cc1 (stereo not given)	n	6.3µM	n	u	n	7.1µM
CC(=O)c1c(C)[nH]c(C(=O)Nc2nc(-c3ccc(-c4ccccc4)cc3)cs2)c1C	n	u	3.3µM	21µM	15µM	n
CCOc1cc(C)c(Cl)cc1S(=O)(=O)NCc1ccc2c(c1)OCO2	u	n	u	13µM	u	n
COc1cc(/C=C\c2ccc(OC)cc2OC)cc(OC)c1	x	n	x	x	x	u
CCc1nc2ccccc2c(C(=O)OCC(=O)NCc2ccc3c(c2)OCO3)c1C	n	n	n	n	n	n
CS(=O)(=O)c1cccc(-c2nnc(NC(=O)c3ccc4ncsc4c3)o2)c1	n	x	n	n	n	x
Oc1c(Br)cc(Br)cc1-c1nc2ccccc2s1	x	x	x	n	n	x
CCN(C(=O)CSc1nc2ccccc2c2nc(CCn3c(C)nc4ccccc43)nn12)c1cccc(C)c1	x	x	x	n	n	x
COc1cccc(CNC(=O)c2c(O)nc3ccccn3c2=O)c1	x	x	x	23µM	n	x
CCC(=O)Nc1c(C)nn(-c2ccc(C)c(C)c2)c1C	n	n	n	n	n	n
COc1ccc(-c2nc3ccccc3c(=O)n2NC(=O)Cc2ccccc2)cc1	n	n	n	15µM	n	n
Cc1ccc(C2=NC3(CCCC3)N=C2SCC(=O)Nc2ccc3c(c2)OCCO3)cc1	21µM	n	u	n	n	u
Cc1ccccc1OCc1nc2ccccc2c(=O)n1/N=C/c1c[nH]c2ccccc12	u	n	16µM	n	n	u
CCC1=Nc2cc(C(=O)NCCCOC)ccc2Sc2ccccc21	1.3µM	n	u	0.23µM	0.82µM	u
CC1=CC(C)(C)N(C(=O)c2ccccc2)c2ccc(C)cc21	n	n	n	n	n	n
O=C(c1ccc2c(=O)n(Cc3ccc(Cl)cc3)c(=S)[nH]c2c1)N1CCOCC1	u	7.1µM	n	n	n	4µM
O=C1C(Cl)=C(N2CCN(c3ccccc3[N+](=O)[O-])CC2)C(=O)c2ccccc21	16.4µM	u	u	u	u	n
Cc1c(CCC(=O)NCc2ccc(F)cc2)c(=O)oc2cc(O)ccc12	x	x	x	n	n	x
CC(C)c1c(C(=O)N/N=C/c2cccs2)nnn1-c1nonc1N	n	n	n	n	n	u
O=C1C=CC2=C3c4cc(O)c(O)cc4CC3(O)COC2=C1O (stereo not given)	n	n	n	n	n	n
CCCCC(=O)N/N=C/c1ccc(Sc2cccc3cccnc23)o1	n	11µM	n	u	n	5.6µM
COc1ccccc1CCNC(=O)C(=O)NCC1OCCN1S(=O)(=O)c1ccc(Br)cc1 (stereo not given)	n	35.5µM	u	n	n	u
Cc1ccc2nc(-c3ccccc3)c(CN3CCOCC3)n2c1	n	u	0.65µM	n	n	n
CN1CCN(CCc2ccc(Cl)c(Cl)c2)CC1	x	n	x	x	x	n
CCC[C@@H]1CC(C(=O)NC(C2O[C@H](SC)C(OP(=O)(O)O)[C@H](O)[C@H]2O)[C@H](C)Cl)N(C)C1 (stereo not given in full)	x	n	x	x	x	n
